Smad3 FoxH1 inh – blocks human Smad3 binding to FoxH1 peptide. P84022. TR-FRET Smad3/Dy647-FoxH1 peptide binding, europium anti-His. inhibition, % at 25 µM. 0.29% of 88,000 active;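 active = compounds that reduce the energy-transfer binding signal between the protein and its labelled peptide by more than half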;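 also: 0% = Smad3 plus labelled peptide maximal FRET and 100% = peptide-only background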
PLK1 PBD inh – inhibitors of human Plk1 polo box domain binding | P53350 | Plk1 PBD phosphopeptide binding, fluorescence polarization | inhibition, %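 (tested at about 20 µM)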 | 0.13% of 97,000 active; in the data active = inhibition above about 34%, passing the limit was not always enough
PLK1 kinase inh – inhibitors of human PLK1 kinase | P53350 | recombinant PLK1 kinase, TR-FRET peptide phosphorylation | inhibition, % at 10 µM | 0.53% of 97,000 active | AID 619;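 active = inhibition of 50% or more in the single-concentration screen; inactive = inhibition below 50%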;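 also: 0% = DMSO max control and 100% = H-89 dihydrochloride min control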
FAK blocker – inhibitors of human focal adhesion kinase. biochemical FAK kinase activity assay. 0.84% of 97,000 active. Q05397. inhibition, %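 (tested at 7 µM)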;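 also: 0% = DMSO and 100% = reference compound high control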
EphB4 ephrin blk – EphB4-ephrin-B2 interaction antagonism; P54760; EphB4 LBD / TNYL-RAW-Alexa532 peptide, fluorescence polarization; inhibition, % at 7 µM; 0.15% of 97,000 active; AID 720;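 active = inhibition above the screen-wide mean inhibition plus 3 SD, cut at about 15% in these data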;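 also: 0% = DMSO wells and 100% = excess unlabeled TNYL-RAW peptide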
FAK inh confirm – FAK (human) inhibition confirmed; shares compounds with FAK blocker; AID 794; inhibition, % at 7 µM; FAK kinase biochemical inhibition assay; 28% of 750 active
* = called active by the depositor; . = no result given. In the library only some 1.6% were active in any assay of this set; here they are far more common. Rule as the data show it, unless noted: active = inhibition above about 19%; inactive = the rest.

SMILES	Smad3 FoxH1 inh	PLK1 PBD inh	PLK1 kinase inh	FAK blocker	EphB4 ephrin blk	FAK inh confirm
Nc1c(OCC(=O)O)ccc2cc(S(=O)(=O)O)ccc12	27.6	.	.	.	.	.
CCOC(=O)c1cnc2cc(Cl)c(OC)cc2c1NCC1CCCO1 (stereo not drawn)	.	-18.3	2.1	20.2*	7.8	5.6
Cc1ccc(C(=O)n2cnnc2N)cc1	-5.8	-9.7	3.4	-7.9	-3.1	.
O=C(O)[C@@H](Cc1c[nH]c2ccccc12)C(=O)NO	5.5	.	.	.	.	.
Cc1cc2c(C)nc(-c3ccccc3)nc2o1	0.3	-0.2	-8.4	25.1*	0.8	-1.0
CN(Cc1ccccc1)c1ncnc2ccc(Br)cc12	7.7	-15.4	6.1	39.0*	-0.1	12.5
Cc1cn([C@@H]2C[C@H](O)[C@@H](COC(N)=O)O2)c(=O)[nH]c1=O	5.2	.	.	.	.	.
Brc1cccc(-c2nc(-c3ccncc3)no2)c1	-22.2	.	.	.	.	.
Cc1cccc(NC(=O)C2CCCN(S(=O)(=O)c3cccc4nsnc34)C2)c1 (stereo not drawn)	-5.5	-19.2	-5.4	94.1*	5.2	-1.4
CCC(C)n1cnc2c(c1=O)c1nc3ccccc3nc1n2-c1ccc2c(c1)OCCO2 (stereo not drawn)	31.6	-38.6	-7.3	21.4*	-10.1	11.2
O=C(COC(=O)c1cccnc1)c1ccc(Cl)cc1	-19.5	15.6	-2.1	-6.5	-2.4	.
COc1ccc(-c2nnc(Nc3nc4c(OC)cccc4s3)o2)cc1	2.7	5.5	-8.3	55.9*	5.3	26.7*
Cc1occc1C(=O)NC1CCCCCC1	-3.5	22.9	2.5	72.1*	3.9	2.3
O=C(Nc1ccc2nc(-c3ccccc3)[nH]c2c1)c1ccco1	11.7	1.7	-17.1	0.0	-1.4	.
COc1ccc(N2CCN(C(=O)COc3ccccc3)CC2)cc1	7.1	-21.6	1.9	-1.5	1.5	.
O=C(NCC1CCCO1)c1onc(CSc2cccc3ccccc23)c1C(=O)O (stereo not drawn)	.	7.3	-20.7	-3.2	2.3	.
CC(C)=CC1C(C(=O)Nc2ccc(Br)cn2)C1(C)C (stereo not drawn)	-17.1	9.6	-9.4	26.8*	-7.0	8.4
CCNc1nc(N)c(C(=O)c2ccc(Cl)s2)s1	-2.2	-25.5	68.2*	19.3*	-5.1	4.3
CCOc1cccc(CNc2ccc(O)cc2)c1OCc1ccc(Cl)cc1	.	13.0	-2.3	30.1*	-1.3	-0.6
Oc1ccc(NCc2ccccc2OCc2ccccc2F)cc1	.	-7.4	-3.5	35.3*	-1.9	-0.7
Cc1cc(C)n2nc(C(=O)Nc3ccc4c(c3)OCO4)nc2n1	6.9	12.3	-6.3	92.5*	8.5	2.7
Cc1ccc(CNc2oc(-c3ccco3)nc2S(=O)(=O)c2ccccc2)cc1	2.5	-5.0	-16.5	0.2	-1.4	.
CCCNC(=O)CS(=O)Cc1nc(-c2cccc(OC)c2)oc1C (stereo not drawn)	-3.0	-9.5	-6.0	-0.7	-2.4	.
Cn1c(NC(=O)c2ccccc2Br)cc(=O)n(C)c1=O	9.8	.	.	.	.	.
Cc1cc2c(=O)[nH]cnc2s1	5.0	-35.0	0.2	-1.3	2.7	.
SMILES	Smad3 FoxH1 inh	PLK1 PBD inh	PLK1 kinase inh	FAK blocker	EphB4 ephrin blk	FAK inh confirm
CCOc1cc(CNc2ccc(O)cc2)ccc1OCc1ccc(Cl)cc1Cl	.	6.7	4.9	31.6*	7.5	-0.8
O=[N+]([O-])c1cccc(/C=C/c2nc3ccc([N+](=O)[O-])cc3[nH]2)c1	.	14.3	-7.8	34.5*	-4.3	20.8*
Cc1n[nH]c(C)c1N=Nc1cc(Cl)ccc1Cl	.	13.3	53.7*	41.2*	-5.2	20.7*
COc1ccc2sc3ccccc3c(=O)c2c1	.	-0.7	-12.5	29.5*	-2.7	11.6
COc1ccc(CCNC(=O)c2ccc3nc(-c4ccco4)c(-c4ccco4)nc3c2)cc1OC	-1.3	7.2	0.9	54.4*	1.0	1.9
CN1CCN(C(=O)CN(Cc2ccccc2)S(C)(=O)=O)CC1	1.6	2.4	-8.1	1.0	-0.1	.
CC(C)(C)c1csc(NC(=O)c2ccc(Cl)s2)n1	0.7	1.7	-5.2	4.0	2.7	.
Cn1c(C(=O)N2CCN(C(=O)c3ccco3)CC2)cc2c(=O)n(C)c3ccccc3c21	-6.4	6.7	-17.4	18.8*	2.7	3.6
Cc1ccc(NC(=O)CN2C(=O)S/C(=C\c3cccn3-c3cccc(C(=O)O)c3)C2=O)c(C)c1	.	1.1	-8.3	65.5*	-8.7	1.4
Cc1ccccc1OCC(=O)NNC(=O)c1ccc(-c2ccccc2)cc1	.	0.0	-4.7	20.4*	-2.5	3.2
O=C(NCCc1c[nH]c2ccccc12)C1CCN(c2nnc(N3CCCC3=O)s2)CC1	5.2	-12.8	11.8	36.0*	-0.3	31.1*
O=C(O)c1cccc(SSc2cccc(C(=O)O)c2)c1	7.3	.	.	.	.	.
CN(C)CCCN=c1c2ccccc2n(C)c2[nH]c(=O)n(C)c(=O)c12	-1.1	.	.	.	.	.
CON1C(=O)C(=O)N(OC)C2CCCCC21 (stereo not drawn)	.	-26.4	-10.5	-0.4	-6.7	.
CC(C)(C)NC[C@@H](O)c1ccc(O)c(CO)n1	14.3	.	.	.	.	.
Cc1ccc(NC(=O)CSc2nnc(-c3ccco3)c(-c3ccco3)n2)cc1	10.0	-27.5	-6.9	19.2*	-0.4	1.5
CCN(CC)c1ccc(-n2cc3c(=O)n(C)c(=O)n(C)c3c2)cc1	18.4	.	.	.	.	.
C=CCn1c(=O)c(C(=O)Nc2nnc(C)s2)c(O)c2ccccc21	36.5	.	.	.	.	.
Cc1cccc(C)c1NC(=O)CSc1nnc(-c2ccco2)c(-c2ccco2)n1	-3.6	3.6	3.2	35.4*	-3.7	9.7
O=C(NNC(=O)c1cc2cc3ccccc3nc2s1)c1cccc(Cl)c1	.	10.3	-22.8	30.3*	-6.9	4.8
O=C(CCNS(=O)(=O)c1cccs1)Nc1nccs1	-4.1	9.6	19.0	83.2*	-2.4	-0.6
COc1cc(OC)cc(-c2nnc(Nc3nc4c(F)cccc4s3)o2)c1	-3.5	19.4	-15.0	36.0*	14.1	10.1
Cc1nn(-c2ccccn2)c2c1C(c1ccccn1)C1=C(CCCC1=O)N2 (stereo not drawn)	.	-10.2	-2.5	3.5	0.0	.
Cn1c(=O)[nH]c(=O)c2c1nc(N1CCCC1)n2CCCSc1nc2ccccc2o1	10.7	.	.	.	.	.
CCCCNCc1cc(Br)c(OCc2cccs2)c(OC)c1	.	23.5	-1.9	0.7	-0.4	.
COc1ccc(CNC(=O)C(CCSC)NC(=O)c2ccco2)cc1 (stereo not drawn)	.	14.2	-17.2	-0.8	6.3	.
COCCNC(=O)C(c1ccc(C)o1)N(C(=O)c1snc(C(N)=O)c1N)c1cc(C)cc(C)c1 (stereo not drawn)	6.8	8.1	-12.0	23.0*	-1.2	8.3
Cn1c(SCc2ccon2)nc2ccccc2c1=O	8.2	12.3	-2.6	22.7*	0.1	6.4
Cc1ccccc1Cn1c2ccccc2c2cn[nH]c(=O)c21	.	9.7	31.6	19.9*	7.8	3.6

Screens deposited in PubChem BioAssay by several laboratories.
